{
  "source": "PubChem BioAssay (NCI)",
  "note": "Compounds without any hit were thinned out: in the full panel of roughly 83,000, 20% have a hit.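 Interpretation: 100, growth as untreated; towards 0, rising growth inhibition; 0, no net growth; 0 to -100, cell death. Compounds scoring below 10 were considered active.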 Activity calls are given as the source filed them.",
  "data": [
    {"test_system": "UACC-62 melanoma", "assay": "NCI-60 one-dose screen, 48 h (100 = growth as untreated, 0 = no growth, -100 = all killed)", "conditions": "10 µM unless noted", "values": [
      {"compound": "COc1cc(/C=C/C(=O)c2ccccc2)ccc1Oc1nc(Nc2ccc(F)cc2)nc(N(C)C)n1", "growth": "14.8% (inactive)"},
      {"compound": "CN(C)CCCNC(=O)c1cc(NC(=O)c2cc(NC(=O)c3ccc(/C=C/c4ccccc4)cc3)cn2C)cn1C", "growth": "10.1% (inactive)"},
      {"compound": "COc1ccc(C(=O)/C=C/c2ccc(Oc3nc(Nc4ccc(F)cc4)nc(N(C)C)n3)c(OC)c2)cc1", "growth": "41% (inactive)"},
      {"compound": "CN(C)CCOc1ccc(C(=O)C2[C@H](c3ccc(Cl)cc3)[C@@H](c3ccccc3)NC23C(=O)Nc2ccc(Br)cc23)cc1", "note": "(some centres not stated)", "growth": "43.3% (inactive)"},
      {"compound": "COc1ccc(-c2ccc(SCC(=O)NCCc3ccc(S(N)(=O)=O)cc3)nn2)cc1", "growth": "75.8% (inactive)"},
      {"compound": "Cc1nc(Nc2ncc(C(=O)Nc3c(C)cccc3Cl)s2)cc(N2CCN(CCCNC(=O)COc3ccc(C4CCC(=O)NC4=O)cc3)CC2)n1", "note": "(configuration not stated)", "growth": "55.4% (inactive)"},
      {"compound": "C=C1CCC2C3(C)COC(c4ccc(F)cc4)OC3CCC2(C)C1C/C=C1/C(=O)OCC1O", "note": "(configuration not stated)", "growth": "-8.34% (active)"},
      {"compound": "O=C1NC(=O)/C(=C/c2ccccc2OCc2cc3ccccc3nc2Cl)S1", "growth": "52% (inactive)"},
      {"compound": "O=C(COc1ccc(NC(=O)Nc2ccc(Cl)c(Cl)c2)cc1)N=Nc1c(O)[nH]c2ccc(Br)cc12", "growth": "-35.5% (active)"},
      {"compound": "COc1cccc(/C=C/c2nc3ccccc3c(=O)n2CC(=O)Nc2ccc(Cl)cc2)c1", "growth": "95.1% (inactive)"},
      {"compound": "COc1ccc(C(=O)/C=C/c2cccc(Cl)c2)cc1S(N)(=O)=O", "growth": "-3.37% (active)"},
      {"compound": "COc1cc(C2CC(c3cc(OC)c(OC)c(OC)c3)=NN2c2ccccc2)ccc1OCc1ccc(C)cc1", "note": "(configuration not stated)", "growth": "78.8% (inactive)"},
      {"compound": "CCOP(=O)(OCCCl)c1nc(-c2ccc(C)cc2)oc1NCc1ccccc1", "note": "(configuration not stated)", "growth": "60.4% (inactive)"},
      {"compound": "Cc1ccccc1[C@H]1C(C(=O)c2ccc(Cl)cc2)C2(N[C@@H]1c1ccccc1)C(=O)Nc1ccccc12", "note": "(some centres not stated)", "growth": "-83.5% (active)"},
      {"compound": "Cc1ccccc1[C@H]1C(C(=O)c2ccc(Cl)cc2)C2(N[C@@H]1c1ccccc1)C(=O)Nc1ccc(Br)cc12", "note": "(some centres not stated)", "growth": "11.2% (inactive)"},
      {"compound": "COc1cccc(/C=C/C(=O)c2ccc(OC)c(S(N)(=O)=O)c2)c1", "growth": "52.6% (inactive)"},
      {"compound": "Cn1cc(NC(=O)c2cc(NC(=O)c3ccc(/C=C/c4ccccc4)cc3)cn2C)cc1C(=O)NCCCN1CCOCC1", "growth": "-89% (active)"},
      {"compound": "CN1CCN(Cc2ccc(C(=O)Nc3cccc(C#Cc4cccc5[nH]nc(N)c45)c3)cc2C(F)(F)F)CC1", "growth": "-88% (active)"},
      {"compound": "CCCn1cc(-c2nc(Nc3ccc(C(=O)NCCCCNc4cccc5c4C(=O)N(C4CCC(=O)NC4=O)C5=O)cc3)nc3[nH]ccc23)cn1", "note": "(configuration not stated)", "growth": "74.6% (inactive)"},
      {"compound": "COc1c(F)ccc(C(=O)Nc2ccc3nc(NC(=O)C4CCCN(S(=O)(=O)c5ccc(C(F)(F)F)cc5)C4)sc3c2)c1F", "note": "(configuration not stated)", "growth": "65.8% (inactive)"},
      {"compound": "Cn1nc(C(F)(F)F)cc1-c1cc(Cl)c(COc2ccc(Cl)cc2)c(-c2ccc(Cl)c(C(F)(F)F)c2)c1O", "growth": "-86.1% (active)"},
      {"compound": "COc1ccc(C(=O)/C=C/c2ccccc2Br)cc1S(N)(=O)=O", "growth": "34.4% (inactive)"},
      {"compound": "COc1ccc2c(c1)c(/C=N/Nc1ccc3ccccc3n1)cn2C", "growth": "20.6% (inactive)"},
      {"compound": "COc1c(F)ccc(C(=O)Nc2ccc3nc(NC(=O)C4CCCN(S(=O)(=O)c5ccc(Br)c(F)c5)C4)sc3c2)c1F", "note": "(configuration not stated)", "growth": "72% (inactive)"},
      {"compound": "CC12CC[C@@H]3[C@]4(C)COC(c5cn[nH]c5-c5ccc(Br)cc5)O[C@@H]4CC[C@@]3(C)[C@@H]1CC(C1=CCOC1=O)O2", "note": "(some centres not stated)", "growth": "41.5% (inactive)"},
      {"compound": "CC12CC[C@@H]3[C@]4(C)COC(c5cn[nH]c5-c5cccc(Cl)c5)O[C@@H]4CC[C@@]3(C)[C@@H]1CC(C1=CCOC1=O)O2", "note": "(some centres not stated)", "growth": "26.9% (inactive)"},
      {"compound": "CCCSc1nc(Nc2ccc(S(N)(=O)=O)cc2)c(C#N)c(-c2ccc(Cl)cc2)n1", "growth": "31.1% (inactive)"},
      {"compound": "C=C1CC[C@@H]2[C@]3(C)COC(c4cn[nH]c4-c4ccc(Br)cc4)O[C@@H]3CC[C@@]2(C)[C@@H]1C/C=C1/C(=O)OCC1O", "note": "(some centres not stated)", "growth": "-79.1% (active)"},
      {"compound": "Cc1cnc(C(=O)NNc2nc3cc(F)ccc3n3c(C(=O)N4CC5CC(C4)N5)ccc23)cn1", "growth": "2.81% (active)"},
      {"compound": "CCCSc1nc(Nc2ccc(S(N)(=O)=O)cc2)c(C#N)c(-c2cc(OC)c(OC)c(OC)c2)n1", "growth": "21% (inactive)"},
      {"compound": "C=C1CCC2C3(C)COC(c4ccccc4)OC3CCC2(C)C1CC(NCc1ccccc1)C1=CCOC1=O", "note": "(configuration not stated)", "growth": "70.1% (inactive)"},
      {"compound": "C=C1CC[C@@H]2[C@]3(C)COC(c4ccccc4)O[C@@H]3CC[C@@]2(C)[C@@H]1C/C=C1/C(=O)OCC1OC(C)=O", "note": "(some centres not stated)", "growth": "-82.7% (active)"}
    ]},
    {"test_system": "LOX IMVI melanoma", "assay": "NCI-60 one-dose screen, 48 h (100 = growth as untreated, 0 = no growth, -100 = all killed)", "conditions": "10 µM", "values": [
      {"compound": "O=C(COc1ccc(NC(=O)Nc2ccc(Cl)cc2)cc1)N/N=C/c1ccccc1", "growth": "-97.5% (active)"},
      {"compound": "CN(C)CCCNC(=O)c1cc(NC(=O)c2cc(NC(=O)c3ccc(/C=C/c4ccccc4)cc3)cn2C)cn1C", "growth": "-86.1% (active)"},
      {"compound": "CN(C)CCOc1ccc(C(=O)C2[C@H](c3ccc(Cl)cc3)[C@@H](c3ccccc3)NC23C(=O)Nc2ccc(Br)cc23)cc1", "note": "(some centres not stated)", "growth": "-100% (active)"},
      {"compound": "COc1ccc(-c2ccc(SCC(=O)NCCc3ccc(S(N)(=O)=O)cc3)nn2)cc1", "growth": "89.1% (inactive)"},
      {"compound": "Cc1nc(Nc2ncc(C(=O)Nc3c(C)cccc3Cl)s2)cc(N2CCN(CCCNC(=O)COc3ccc(C4CCC(=O)NC4=O)cc3)CC2)n1", "note": "(configuration not stated)", "growth": "-96.6% (active)"},
      {"compound": "O=c1onc(-c2cc3ccccc3nc2Cl)n1-c1cccc2ccccc12", "growth": "42% (inactive)"},
      {"compound": "COc1cccc(/C=C/c2nc3ccccc3c(=O)n2CC(=O)Nc2ccc(Cl)cc2)c1", "growth": "39.8% (inactive)"},
      {"compound": "COc1ccc(C(=O)/C=C/c2cccc(Cl)c2)cc1S(N)(=O)=O", "growth": "-87.4% (active)"},
      {"compound": "Cc1ccccc1[C@H]1C(C(=O)c2ccc(Cl)cc2)C2(N[C@@H]1c1ccccc1)C(=O)Nc1ccccc12", "note": "(some centres not stated)", "growth": "-100% (active)"},
      {"compound": "Cc1ccccc1[C@H]1C(C(=O)c2ccc(Cl)cc2)C2(N[C@@H]1c1ccccc1)C(=O)Nc1ccc(Br)cc12", "note": "(some centres not stated)", "growth": "-95.3% (active)"},
      {"compound": "Cc1cc(=O)oc2cc(OCCOc3ccc(/C=C/C(=O)Nc4ccccc4N)cc3)ccc12", "growth": "-73.2% (active)"},
      {"compound": "COc1cccc(/C=C/C(=O)c2ccc(OC)c(S(N)(=O)=O)c2)c1", "growth": "-69.9% (active)"},
      {"compound": "Cn1cc(NC(=O)c2cc(NC(=O)c3ccc(/C=C/c4ccccc4)cc3)cn2C)cc1C(=O)NCCCN1CCOCC1", "growth": "-97.5% (active)"},
      {"compound": "CN1CCN(Cc2ccc(C(=O)Nc3cccc(C#Cc4cccc5[nH]nc(N)c45)c3)cc2C(F)(F)F)CC1", "growth": "-92% (active)"},
      {"compound": "CCCn1cc(-c2nc(Nc3ccc(C(=O)NCCCCNc4cccc5c4C(=O)N(C4CCC(=O)NC4=O)C5=O)cc3)nc3[nH]ccc23)cn1", "note": "(configuration not stated)", "growth": "90.5% (inactive)"},
      {"compound": "COc1c(F)ccc(C(=O)Nc2ccc3nc(NC(=O)C4CCCN(S(=O)(=O)c5ccc(C(F)(F)F)cc5)C4)sc3c2)c1F", "note": "(configuration not stated)", "growth": "83.3% (inactive)"},
      {"compound": "COc1ccc(C(=O)/C=C/c2ccccc2Br)cc1S(N)(=O)=O", "growth": "-89.9% (active)"},
      {"compound": "COc1ccc2c(c1)c(/C=N/Nc1ccc3ccccc3n1)cn2C", "growth": "-97.9% (active)"},
      {"compound": "COc1c(F)ccc(C(=O)Nc2ccc3nc(NC(=O)C4CCCN(S(=O)(=O)c5ccc(Br)c(F)c5)C4)sc3c2)c1F", "note": "(configuration not stated)", "growth": "78.9% (inactive)"},
      {"compound": "COc1cc(OC)cc(-c2cc3ccc(N(C)C)cc3c(=O)[nH]2)c1", "growth": "23% (inactive)"},
      {"compound": "Clc1cccc(-c2ccc(OCCCN3CCN(c4ccncc4)CC3)cc2)c1", "growth": "-94.9% (active)"},
      {"compound": "CC12CC[C@@H]3[C@]4(C)COC(c5cn[nH]c5-c5ccc(Br)cc5)O[C@@H]4CC[C@@]3(C)[C@@H]1CC(C1=CCOC1=O)O2", "note": "(some centres not stated)", "growth": "22.1% (inactive)"},
      {"compound": "CC12CC[C@@H]3[C@]4(C)COC(c5cn[nH]c5-c5cccc(Cl)c5)O[C@@H]4CC[C@@]3(C)[C@@H]1CC(C1=CCOC1=O)O2", "note": "(some centres not stated)", "growth": "40.3% (inactive)"},
      {"compound": "CCCSc1nc(Nc2ccc(S(N)(=O)=O)cc2)c(C#N)c(-c2ccc(Cl)cc2)n1", "growth": "-96.3% (active)"},
      {"compound": "COc1ccc(-c2nc3ccc(C(=O)NN4C(=O)c5ccc([N+](=O)[O-])cc5C4=O)cc3[nH]2)cc1", "growth": "87.1% (inactive)"},
      {"compound": "C=C1CC[C@@H]2[C@]3(C)COC(c4cn[nH]c4-c4ccc(Br)cc4)O[C@@H]3CC[C@@]2(C)[C@@H]1C/C=C1/C(=O)OCC1O", "note": "(some centres not stated)", "growth": "-100% (active)"},
      {"compound": "Cc1cnc(C(=O)NNc2nc3cc(F)ccc3n3c(C(=O)N4CC5CC(C4)N5)ccc23)cn1", "growth": "16% (inactive)"},
      {"compound": "CCCSc1nc(Nc2ccc(S(N)(=O)=O)cc2)c(C#N)c(-c2cc(OC)c(OC)c(OC)c2)n1", "growth": "5.09% (active)"},
      {"compound": "C=C1CCC2C3(C)COC(c4ccccc4)OC3CCC2(C)C1CC(NCc1ccccc1)C1=CCOC1=O", "note": "(configuration not stated)", "growth": "74.3% (inactive)"},
      {"compound": "C=C1CC[C@@H]2[C@]3(C)COC(c4ccccc4)O[C@@H]3CC[C@@]2(C)[C@@H]1C/C=C1/C(=O)OCC1OC(C)=O", "note": "(some centres not stated)", "growth": "-100% (active)"}
    ]}
  ]
}
